High-throughput results: PubChem BioAssay, National Center for Advancing Translational Sciences (NCATS)
A selection: hits, their analogues and other compounds. The true share with any hit is near 9%.
BAZ2B block: qHTS Assay for Inhibitors of BAZ2B. Bromodomain adjacent to zinc finger domain protein 2B (Homo sapiens), Q9UIF8. hit rate 4.4% among 360,000. AlphaScreen BAZ2B-H3K14Ac peptide displacement. Potency, µM (doses to about 114 µM), without a hit: at the highest dose activity change, negative = inhibition, actives largely listed as inhibitors; note: % is set by controls: 0 for no effect and ±100 for the full control effect; nearly all actives have a fitted effect of over 60% in size
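BAZ2B (50 nM) with biotin-H3(5-23)K14Ac peptide (50 nM) in PBS pH 7.4, 0.01% Tween-20, preformed 30 min, then compound 30 min at room temperature; top concentration 110uM. AlphaScreen streptavidin donor/nickel chelate acceptor beads (10 ug/mL final), 20 min dark, signal read.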
JMJD2A Tudor: qHTS Assay for Inhibitors of JMJD2A-Tudor Domain | AlphaScreen JMJD2A-Tudor / H3K4me3 peptide binding | Potency, µM (doses to about 114 µM), without a hit: at the highest dose activity change, negative = inhibition, hits mostly inhibitors | AID 504339, 2011 | hit rate 4.4% among 390,000 | Lysine-specific demethylase 4A (Homo sapiens), O75164; note: % is set by controls: 0 for no effect and ±100 for the full control effect; nearly all actives have a fitted effect of over 50% in size
PLK1 PBD inh: qHTS for Inhibitors of PLK1-PDB (polo-like kinase 1 - polo-box domain): Primary Screen | Serine/threonine-protein kinase PLK1 (Homo sapiens), P53350 | Plk1 PBD binding of FITC phosphopeptide, fluorescence polarization | Potency, µM, for the others: max response, negative = inhibition, actives largely listed as inhibitors | hit rate 2.8% among 360,000 | AID 720504, 2013; note: series mostly up to about 57 µM; % is set by controls: 0 for no effect and ±100 for the full control effect; nearly all actives have a fitted effect of over 65% in size
ALOX12 inh: Primary qHTS assay for inhibitors of human arachidonate 12S-lipoxygenase (ALOX12): Round 2 | Potency, µM (doses to about 108 µM), for the others: at the highest dose activity change, negative = inhibition, actives largely listed as inhibitors | Polyunsaturated fatty acid lipoxygenase ALOX12 (Homo sapiens), P18054 | hit rate 1.1% among 580,000 | purified 12hLO, xylenol orange hydroperoxide absorbance; note: % is set by controls: 0 for no effect and ±100 for the full control effect
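Hydroperoxide product was detected by ferrous iron/xylenol orange as the 573 to 405 nm absorbance ratio. Arachidonic acid at 40 uM (final) was turned over for 30 min at room temperature by 150 nM human 12hLO, pH 7.0 Hepes buffer, after 15 min compound preincubation.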
G9a inh: qHTS Assay for Inhibitors of Histone Lysine Methyltransferase G9a; Histone-lysine N-methyltransferase EHMT2 (Homo sapiens), Q96KQ7; G9a H3K9 monomethylation, AlphaScreen, 2 h; Potency, µM (series often up to 102 µM), for inactives: at the highest dose activity, negative = inhibition, hits mostly inhibitors; hit rate 8.8% among 350,000; note: % is set by controls: 0 for no effect and ±100 for the full control effect; nearly all actives have a fitted effect of over 75% in size
Target sequence (Q96KQ7 913-1193 limits assumed): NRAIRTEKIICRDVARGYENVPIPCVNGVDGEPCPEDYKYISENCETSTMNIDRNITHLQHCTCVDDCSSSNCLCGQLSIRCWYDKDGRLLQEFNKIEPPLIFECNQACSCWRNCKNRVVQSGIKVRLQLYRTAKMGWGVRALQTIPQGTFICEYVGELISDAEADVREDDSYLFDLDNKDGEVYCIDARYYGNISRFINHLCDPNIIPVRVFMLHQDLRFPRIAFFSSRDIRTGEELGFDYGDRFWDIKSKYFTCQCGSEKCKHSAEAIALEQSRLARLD
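Readings reflect AlphaScreen signal from monomethyl-H3K9 antibody detection. HMT at 20 nM; substrate b-H3K9 500 nM; cofactor SAM 20 uM; 2 h RT reaction; compounds tested as titrations in qHTS with 15 min preincubation.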
HP1b binding inh: HTS for Inhibitors of HP1-beta Chromodomain Interactions with Methylated Histone Tails; Potency, µM (series often up to 114 µM), for inactives: at the highest dose activity change, negative = inhibition, most hits filed as inhibitors; hit rate 0.56% among 390,000; AlphaScreen HP1-beta / biotin-H3K9me3 peptide binding; AID 540317, 2011; note: nearly all actives have a fitted effect of over 70% in size
Target sequence (P83916 whole entry, looked up): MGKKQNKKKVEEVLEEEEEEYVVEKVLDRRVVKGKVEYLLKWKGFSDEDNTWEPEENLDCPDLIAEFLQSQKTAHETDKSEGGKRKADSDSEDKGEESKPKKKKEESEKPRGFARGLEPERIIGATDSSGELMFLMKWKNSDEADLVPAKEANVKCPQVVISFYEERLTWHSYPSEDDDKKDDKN
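Compound inhibition of the preformed complex between 50 nM HP1-beta and 50 nM biotinylated H3K9me3 peptide was read by AlphaScreen. Buffer was PBS pH 7.4 with 0.01% Tween-20. Incubations ran 30 min at room temperature, with 10 ug/mL donor/acceptor beads.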
An asterisk follows results filed as active; ! = not active in a repeat; [ ] = remark or other dose. Calls come from the whole dose curve; as a rule, active = well fitted curve in the direction sought with a large enough effect; inconclusive = small, poorly fitted or top-dose-only effect, or another doubt; inactive = no such curve, though single readings can be large; an effect the other way counts as inactive or inconclusive. Potency is the fitted concentration of half-maximal effect.

Results for CC(C)OC(=O)CCC(=O)Nc1ccc(F)cc1 ?
BAZ2B block: -11%; JMJD2A Tudor: 4%; PLK1 PBD inh: 5%; ALOX12 inh: -18%; G9a inh: -6%[59 µM]; HP1b binding inh: 29%

How did Cc1cccc(C2CN(C)CCc3c2cc(O)c(O)c3Cl)c1 (configuration not stated) do in these assays?
BAZ2B block: -8%; JMJD2A Tudor: -35%; PLK1 PBD inh: -5%; ALOX12 inh: -28%; G9a inh: 24µM*; HP1b binding inh: 15%

What do the screens show for `Cc1c(C(=O)Nc2ccc3c(c2)OCCO3)oc2ccc(Br)cc12`?
BAZ2B block: -5%; JMJD2A Tudor: -6%; PLK1 PBD inh: -2%; ALOX12 inh: 125%; G9a inh: 24%[59 µM]; HP1b binding inh: 16%

What do the screens show for `O=c1cc(CN2CCN(S(=O)(=O)c3ccc4c(c3)OCCO4)CC2)c2ccc(O)cc2o1`?
BAZ2B block: -11%; JMJD2A Tudor: -21%; PLK1 PBD inh: -8%; ALOX12 inh: inconclusive; G9a inh: 50µM*; HP1b binding inh: 9%

Results for COc1ccc(NC(=O)N2C[C@@H]3C[C@H](C2)c2c(NC(=O)C4CCCCC4)ccc(=O)n2C3)cc1 ?
ALOX12 inh: 10%

Results for CCN(CC(=O)Nc1c(F)cccc1F)C(=O)CNC(=O)c1ccco1 ?
BAZ2B block: 9%; JMJD2A Tudor: 6%; PLK1 PBD inh: 3%; ALOX12 inh: 3%; G9a inh: 2%; HP1b binding inh: 33%

How did CC(=O)C1=C(O)C(=O)N(c2ccc(Br)cn2)C1c1ccccc1F (configuration not stated) do in these assays?
BAZ2B block: -10%; JMJD2A Tudor: -11%; PLK1 PBD inh: -4%; ALOX12 inh: inconclusive; G9a inh: inconclusive; HP1b binding inh: 47%

Results for CC(=O)Nc1ccc(NC(=O)CSCc2ccccc2Cl)cc1 ?
JMJD2A Tudor: -18%; PLK1 PBD inh: -20%; ALOX12 inh: 38%; HP1b binding inh: 35%

What do the screens show for `N#Cc1c(NC(=O)c2cc3nc(-c4ccc(Br)cc4)cc(C(F)(F)F)n3n2)sc2c1CCCC2`?
BAZ2B block: 4%; JMJD2A Tudor: -11%; ALOX12 inh: -3%; G9a inh: 10µM*; HP1b binding inh: -10%

How did Brc1ccc(OCc2nc(-c3ccccn3)n[nH]2)cc1 do in these assays?
BAZ2B block: 28µM*; JMJD2A Tudor: 40µM*; PLK1 PBD inh: -9%; ALOX12 inh: inconclusive; G9a inh: 44%; HP1b binding inh: 30%

Results for Cc1cc(-c2nn3c(-c4ccccc4)nnc3s2)c2ccccc2n1 ?
BAZ2B block: 2%; JMJD2A Tudor: -28%; PLK1 PBD inh: 12µM*; ALOX12 inh: -15%; G9a inh: 2.2µM*; HP1b binding inh: -23%

What do the screens show for `O=C(NNc1nc2cc3c(cc2s1)OCO3)c1ccccc1`?
BAZ2B block: -6%; JMJD2A Tudor: -18%; PLK1 PBD inh: -7%; ALOX12 inh: inconclusive; G9a inh: 28µM*; HP1b binding inh: 28%

What do the screens show for `CC(=C/c1ccco1)/C=N/NC(=O)c1ccncc1`?
BAZ2B block: -23%; JMJD2A Tudor: -12%; PLK1 PBD inh: 1%; ALOX12 inh: 148%; G9a inh: 8%[59 µM]; HP1b binding inh: 21%

Results for O=C(NCC1CCCO1)c1cc(S(=O)(=O)N2CCCCC2)ccc1Cl (configuration not stated) ?
BAZ2B block: 56µM*; JMJD2A Tudor: -8%; PLK1 PBD inh: -2%; ALOX12 inh: -15%; G9a inh: 8%[12.7 µM]; HP1b binding inh: 35%

Results for Cn1ccc(NC(=O)[C@@H]2C[C@H](c3ccc(F)cc3)N(Cc3ccccc3Cl)C2)n1 ?
ALOX12 inh: -10%[176 µM]
